# Screening data from PubChem.
# The list is not random: actives were taken first. Their share in the collection is about 2.2%.
# LMP1 NFkB inh: Epstein-Barr LMP1 NF-kappaB reporter inhibition; LMP1-induced NF-kappaB luciferase reporter cells, luminescence; actives 0.69% (n = 350,000); AID 504558; inhibition, % at 12.5 µM; in the data active means inhibition above about 41%; inconclusive means no clear call, values can overlap the other calls;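 further: 0% = neutral control wells and 100% = reference inhibitor control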
# EWS-Fli block: inhibitors of EWS/Fli oncoprotein transcriptional activity | A673 NR0B1-luciferase reporter, viability-normalised | inhibition, % at 12.6 µM | actives 0.67% (n = 350,000) | AID 651661;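 active means mean inhibition of at least 50% after viability correction, with every replicate also passing that limit; inconclusive means mean reaches 50% but only one of two replicates passes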;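 further: firefly luciferase signal divided by Alamar Blue viability fluorescence both relative to DMSO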
# TRPM1 prom inh: MITF TRPM1 promoter inhibition in SK-MEL-5 cells | SK-MEL-5 TRPM1 promoter luciferase, 24 h | inhibition, % at 12.5 µM | actives 0.83% (n = 330,000);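 active means mean inhibition across replicates of 60% or more, whatever share of single replicates reaches that level; inconclusive means some that reach 60%, reason not given; inactive means mean inhibition across replicates below 60%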
# LGR2 inh: blocks bursicon-induced cAMP signaling via Drosophila LGR2; HEK293 LGR2, CRE-luciferase, bursicon-stimulated, 4 h; inhibition, % at 9.99 µM; actives 0.35% (n = 380,000); AID 720647;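 active means drop in luminescence signal, shown as inhibition above about 50% in the replicate tests, limit read from the data, passing the limit was not always enough; inconclusive means probably only some replicates passing the limit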;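 further: agonist challenge used bursicon conditioned medium at about half maximal strength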
# Shn3 3UTR inh: Schnurri-3 reporter inhibition in Clone20 osteoblasts | inhibition, % at 12.5 µM | Clone20 osteoblast Shn3 3'UTR firefly luciferase, 24 h | AID 588674 | actives 0.52% (n = 360,000);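 active means mean inhibition of at least 75% with every replicate also reaching 75%; inconclusive means mean inhibition at least 75% but some replicate below; inactive means mean inhibition below 75%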;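 further: 0% = median of neutral control wells and 100% = pilot-screen positive control compound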
# PAX8 reporter: PAX8 transcriptional activity inhibition; RMG-I TPO-luciferase reporter, SteadyGlo, 24 h; inhibition, % at 12.6 µM; actives 1.2% (n = 360,000);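 active means mean replicate inhibition at least 60% with every replicate also reaching 60%; inconclusive means only one of the two criteria is met; inactive means mean below 60% and not all replicates reaching 60%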;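 further: luciferase light reporting Pax8 driven TPO promoter activity; plate controls were median of neutral control wells for no effect and mitoxantrone controls for full effect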
# * hit, by the source's call; ? = inconclusive; · = not tested or not shown; ! = not confirmed by another sample.
SMILES,LMP1 NFkB inh,EWS-Fli block,TRPM1 prom inh,LGR2 inh,Shn3 3UTR inh,PAX8 reporter
CCc1nc(N2[C@H](C#N)[C@H](c3ccccc3-c3ccccc3F)[C@H]2CO)sc1C,·,1.9,·,-29.0,·,14.8
Cc1cccc(C(=O)N[C@H](C(=O)Nc2ncc(C)s2)C(C)C)c1,-55.3,37.2,-9.2,25.7,-10.1,70.4*
Cc1cc(C)cc(C(=O)NCCC(=O)NCc2cc(=O)n(C)c(=O)n2C)c1,55.3*,-9.8,5.3,9.2,-4.9,6.6
CCN1CCN(Cc2ccc(NC(=O)c3cc(NC(=O)C(=O)c4c[nH]c5ccccc45)cc(OC)c3)cc2C(F)(F)F)CC1,-35.1,54.2*,57.5,-22.6,32.7,95.2*
COc1ccc(CN(C)C[C@H]2OCCCC[C@@H](C)Oc3ccc(NC(=O)Nc4ccc(C(F)(F)F)cc4)cc3C(=O)N([C@H](C)CO)C[C@@H]2C)cc1,·,-0.8,·,·,·,1.7
COc1cccc(/C=N/NC(=O)c2c(-c3ccccc3)noc2C)c1O,-3.0,·,47.2,·,88.3*,·
COc1ccc(NC(=O)N2CCCCN3[C@@H](CO)[C@H](c4ccc(C#Cc5ccccc5)cc4)[C@@H]3C2)cc1,·,7.8,·,·,·,70.0*
Cc1cc(C)c(S(=O)(=O)/N=C2/C=C(Sc3ncn[nH]3)C(=O)c3ccccc32)cc1C,-2.0,·,89.1*,5.7,93.8*,101.6*
CC(C)C1C(=O)N(Cc2cn(CCC3OCCCO3)nn2)CCS(=O)(=O)N1Cc1ccc(-c2ccc(Cl)nc2)cc1 (stereo unspecified),-1.8,-26.8,·,-17.0,-2.4,73.8*
C[C@@H]1CN([C@H](C)CO)C(=O)c2cc(NC(=O)Nc3ccc(C(F)(F)F)cc3)ccc2O[C@@H]1CN(C)C(=O)Nc1ccc(C(F)(F)F)cc1,·,-6.5,·,-22.1,·,12.7
Cc1cc(=O)[nH]c(NN=Cc2cc(Br)ccc2O)n1,55.9*,1.3,30.6,-4.5,74.2,17.4
COc1ccc(C#Cc2ccc([C@@H]3[C@H](CO)N4CCCCN(C(=O)Nc5ccc(F)cc5)C[C@@H]34)cc2)cc1,·,·,·,-9.8,·,107.2*
O=C(Nc1ccc(F)cc1)N1CC(=O)N2[C@H](CO)[C@@H](c3ccc(C#CC4CC4)cc3)[C@@H]2C1,·,-2.2,·,10.3,·,1.0
O=C(NCCc1ccccc1)c1coc(=O)c(Br)c1,·,23.1,-4.4,-39.0,-9.3,65.3*
C[C@H](CO)N1C[C@H](C)[C@@H](CN(C)C(=O)Nc2ccc(C(F)(F)F)cc2)Oc2c(NC(=O)Nc3ccccc3)cccc2C1=O,9.0,63.7*!,6.0,20.8,1.0,-6.5
COc1ccccc1-c1ccc2c(c1)O[C@@H](CN(C)C)[C@@H](C)CN([C@@H](C)CO)S2(=O)=O,·,0.1,·,1.3,·,·
O=[N+]([O-])c1nn(-c2ccc3c(c2)OCCO3)n(O)c1=Nc1ccc(Cl)cc1,57.6*,16.1,63.7*,34.3,47.2,·
COc1ccc2c3c(n(C)c2c1)[C@@H](CO)N(Cc1ccccc1)CC31CN(S(C)(=O)=O)C1,·,-13.9,·,-32.3,·,·
CCC(=O)N(C)C[C@H]1Oc2cc(C#CCC(C)C)ccc2S(=O)(=O)N([C@@H](C)CO)C[C@H]1C,·,-11.1,·,8.5,·,·
Nc1nc(NCc2ccccc2)nc(NCc2ccccc2)c1[N+](=O)[O-],-7.1,·,-5.1,3.5,2.8,2.1
CC(C)c1onc(C(=O)N2CCN(c3ccccc3)CC2)c1[N+](=O)[O-],2.3,5.9,-1.9,-3.4,6.6,9.6
O=C(Nc1ccc(F)cc1)N1CCCCN2[C@H](CO)[C@@H](c3ccc(C#Cc4ccccc4)cc3)[C@H]2C1,·,3.0,·,-11.1,·,38.9
COc1ccc(NC(=O)Nc2ccc3c(c2)CC(=O)N([C@H](C)CO)C[C@H](C)[C@@H](CN(C)Cc2ccc(-c4ccccc4)cc2)O3)cc1,·,14.9,·,-6.1,·,68.2*
CCn1c(=O)cc(C(=O)OC)sc1=Nc1ccc(F)c(F)c1,84.1*,13.5,-17.7,?,-13.6,17.0
COc1ccc(S(=O)(=O)Nc2ccc3c(c2)C(=O)N([C@H](C)CO)C[C@H](C)[C@@H](CN(C)S(=O)(=O)c2ccc(Cl)cc2)OCCCC[C@H](C)O3)cc1,·,5.3,·,5.9,·,78.5*
SMILES,LMP1 NFkB inh,EWS-Fli block,TRPM1 prom inh,LGR2 inh,Shn3 3UTR inh,PAX8 reporter
C[C@@H]1CCCCO[C@@H](CN(C)C(=O)Cc2ccccc2)[C@H](C)CN([C@@H](C)CO)C(=O)c2cc(NC(=O)CCCCCC(=O)Nc3ccccc3N)ccc2O1,·,9.6,·,12.7,·,·
CC1CCC/C(=C\c2ccc(O)cc2)C1=O (stereo unspecified),1.0,-2.5,-37.0,·,-42.4,-2.5
COC(=O)C1=C(C)N(Cc2ccccc2)C(=NCc2cccc(C(F)(F)F)c2)N[C@H]1c1cccc(C(F)(F)F)c1,11.6,·,96.0*,·,-3.9,·
Cc1cc2ncn(/N=C/c3ccc([N+](=O)[O-])o3)c2cc1C,-48.1,8.7,84.9*,7.6,31.3,·
COc1ccc(C=Cc2ccc3ccccc3n2)c(OC)c1,44.6*,49.3,·,-21.6,33.1,-93.1
Cc1noc(C)c1NC(=O)N(C)C[C@H]1OCCCC[C@@H](C)Oc2ccc(N(C)C)cc2C(=O)N([C@H](C)CO)C[C@H]1C,·,3.0,·,-0.7,·,-6.6
COc1ccc(Cn2c(/C=C/c3ccccc3)nc3ccccc32)cc1,-58.6,·,-82.3,·,-13.8,-204.8
COc1ccc(/C=N/Nc2ccc(C(=O)O)cc2)cc1OC,-3.7,-37.3,-24.7,-11.1,-41.0,-60.1
CC(NCCN(C)C)C1CCC2C3CCc4cc(O)ccc4C3CCC12C (stereo unspecified),2.8,43.8,86.1*,41.1,10.3,15.2
CCCCCN=C(N)N/N=C/c1c[nH]c2ccc(OC)cc12,-2.2,57.3*,97.1*,·,66.6,106.5*
O=C1SCCN1N=Cc1ccc([N+](=O)[O-])o1,5.3,8.1,65.8*,-4.0,-18.9,-0.8
COc1ccc2c3c([nH]c2c1)[C@H](CO)N(Cc1ccncc1)CC31CCN(C(=O)Cc2ccncc2)CC1,·,0.9,·,-2.4,·,9.7
